Reference: PubChem BioAssay (NCATS)
Results filed as inconclusive are left out. Activity calls are given as the source filed them. Calls follow the shape of the dose curve; as a rule, active = well fitted curve in the direction sought with a large enough effect; inconclusive = small, poorly fitted or top-dose-only effect, or another doubt; inactive = no such curve, though single readings can be large; an effect the other way counts as inactive or inconclusive.

Columns and labels:
[1] = biological target: Calcium and integrin-binding protein 1 (Homo sapiens) (UniProt Q99828); assay: Primary qHTS for Identification of Calcium Integrin Binding Protein 1 (CIB1) Competitor (AID 1508620); conditions: CIB1-GST / FITC-alphaIIb peptide fluorescence polarization; series mostly up to 57.7 µM;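 also: GST tagged CIB1 binding a fluorescein labelled alphaIIb integrin peptide tracer; top concentration of the series differs between compounds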
Chain of Calcium and integrin-binding protein 1 (Homo sapiens) (Q99828 whole entry, looked up): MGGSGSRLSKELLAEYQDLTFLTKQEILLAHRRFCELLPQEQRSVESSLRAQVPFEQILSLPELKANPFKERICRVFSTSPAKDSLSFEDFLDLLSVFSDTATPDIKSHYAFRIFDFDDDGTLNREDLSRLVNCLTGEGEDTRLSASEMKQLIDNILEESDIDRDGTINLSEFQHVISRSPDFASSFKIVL
Method in brief: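 Fluorescence polarization competition: GST-tagged CIB1 (1 uM final) preincubated with compound 15 min at room temperature, then FITC-labelled alphaIIb peptide (100 nM final) added. After 15 min at room temperature, polarization read at Ex 480/Em 540.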

[2] = Primary qHTS for inhibitors of nuclear receptor binding SET domain protein 2 (NSD2) in an isogenic RCH-ACV NSD2 p.E1099K mutant (9B) (AID 1645876); conditions: RCH-ACV NSD2 E1099K (9B) viability, CellTiter-Glo, 72 h; series mostly up to 44.9 µM; also: nearly all actives have a fitted effect of over 70% in size
[3] = Primary qHTS for inhibitors of nuclear receptor binding SET domain protein 2 (NSD2) in an RCH-ACV wild type WT cells (2C) (AID 1645877); conditions: RCH-ACV (leukaemia line) NSD2 WT (2C) viability, CellTiter-Glo, 72 h; series mostly up to 44.9 µM; also: nearly all actives have a fitted effect of over 70% in size
% is scaled to controls: 0 for no effect and ±100 for the full control effect.

CC1=C(CCC(C)O[C@@H]2O[C@H](CO)[C@@H](O)[C@H](O)[C@H]2O)C(C)(C)CC(O)C1 (stereo partly drawn)
inactive: Potency [1] | Potency [2] | Potency [3]

COc1cc(C(=O)OC[C@@]2(O)CO[C@@H](O[C@H]3[C@H](Oc4ccc(O)cc4)O[C@H](CO)[C@@H](O)[C@@H]3O)[C@@H]2O)cc(OC)c1O
inactive: Potency [1] | Potency [2] | Potency [3]

COc1cc(/C=C/C(=O)O[C@@H]2C[C@@](O)(C(=O)O)C[C@@H](O)[C@@H]2O)ccc1O
inactive: Potency [1] | Potency [2] | Potency [3]

COC(=O)C1=COC(OC2OC(CO)C(O)C(O)C2O)C2C(C)C(OC(=O)/C=C/c3ccc(O)cc3)C(O)C12 (stereo not drawn)
inactive: Potency [1] | Potency [2] | Potency [3]

CC1=C2CC(C)(C)CC2C(O)C2=C(C1)C(=O)OC2O (stereo not drawn)
inactive: Potency [1] | Potency [2] | Potency [3]

C[C@]12CCC[C@](C)(C(=O)O)C1[C@@H](O)[C@@H](O)C13CC(CCC12)C(CO)(O[C@@H]1O[C@H](CO)[C@@H](O)[C@H](O)[C@H]1O)C3 (stereo partly drawn)
inactive: Potency [1] | Potency [2] | Potency [3]

C=C1C(O)C(O)C2(CC3C(C)=CCC4C(C)(C(=O)O)CCCC34C)OC2C1O (stereo not drawn)
inactive: Potency [1] | Potency [2] | Potency [3]

C/C(=C\CCC(C)(C)O)CCO[C@@H]1O[C@H](CO[C@@H]2O[C@@H](C)[C@H](O)[C@@H](O)[C@H]2O)[C@@H](O)[C@H](O)[C@H]1O
inactive: Potency [1] | Potency [2] | Potency [3]

C/C=C/C=C/[C@@H]1O[C@](O)([C@H](CC)C(=O)NC/C=C/C=C(\C)[C@@H](OC)[C@@H](C)[C@@H]2O[C@H](/C=C/C=C/C=C(\C)C(=O)c3c(O)ccn(C)c3=O)[C@H](O)[C@@H]2O)[C@H](O)[C@H](O)C1(C)C
inactive: Potency [1] | outcome [2] inactive [at 9.23 µM] | outcome [3] inactive [at 9.23 µM]

COc1cc([C@@H](O[C@@H]2O[C@H](CO)[C@@H](O)[C@H](O)[C@H]2O)[C@@H]2CO[C@H](c3ccc(O)c(OC)c3)[C@H]2CO)ccc1O
inactive: Potency [1] | Potency [2] | Potency [3]

CC1(C)CC[C@]2(C(=O)OC3OC(CO)C(O)C(O)C3O)CC[C@]3(C)C(=CCC4[C@@]5(C)C[C@@H](O)[C@H](OC6OC(C(=O)O)C(O)C(O)C6O)C(C)(C)C5CC[C@]43C)[C@@H]2C1 (stereo partly drawn)
inactive: Potency [1] | activity change, negative = viability loss [2] -7.32% [at 9.23 µM] | activity change, negative = cell killing [3] -10.4% [at 9.23 µM]

CC1(C)CC2C(O)C3=C(CC(C)(O)C2C1)C(=O)OC3 (stereo not drawn)
inactive: Potency [1] | Potency [2] | Potency [3]

COC(=O)C1=CO[C@@H](O[C@@H]2O[C@H](CO)[C@@H](O)[C@H](O)[C@H]2O)C2C1CC(O)C2C (stereo partly drawn)
inactive: Potency [1] | Potency [2] | Potency [3]

O=C(C[C@@H]1C(C(=O)O)=CO[C@@H](O[C@@H]2O[C@H](CO)[C@@H](O)[C@H](O)[C@H]2O)/C1=C\CO)OCCc1ccc(O)c(O)c1
inactive: Potency [1] | Potency [2] | Potency [3]

CC1CC(=O)[C@]2(O)C(C(=O)OCCc3ccc(O)cc3)=CO[C@@H](O[C@@H]3O[C@H](CO)[C@@H](O)[C@H](O)[C@H]3O)[C@H]12 (stereo partly drawn)
inactive: Potency [1] | Potency [2] | Potency [3]

COc1cc(C(CO)C(OC2OC(CO)C(O)C(O)C2O)c2ccc(O)c(OC)c2)ccc1O (stereo not drawn)
inactive: Potency [1] | Potency [2] | Potency [3]
